# Experimental data from the supplement of paper PMC13380429.
# A number with no mark means an inactive call.
# Test system: Vero E6 infected with SARS-CoV-2
# Test: inhibition of SARS-CoV-2 cytopathic effect; higher = more antiviral protection, active = above 15
# Settings: 48 h
Compound,inhibition of SARS-CoV-2 cytopathic effect (1 nM) [%],inhibition of SARS-CoV-2 cytopathic effect (8.33 nM) [%],inhibition of SARS-CoV-2 cytopathic effect (100 nM) [%],inhibition of SARS-CoV-2 cytopathic effect (833.33 nM) [%],inhibition of SARS-CoV-2 cytopathic effect (10000 nM)
COc1ccccc1N1CCN(CCN2C(=O)c3ccccc3C(C)(C)C2=O)CC1,0.16,-2.9,2.69,-0.3,0.21%
CN(C)CCN(C)CCc1ccc(Cl)c(Cl)c1,-3,-0.98,1.41,-3.83,-3.28%
Oc1cccc(-c2nc(N3CCOCC3)c3oc4ncccc4c3n2)c1,-0.17,0.46,-0.59,-6.22,-7.96%
O=C1C2CCN(CC2)C1(CO)CO,-0.42,1.99,3.09,2.96,5.06%
CCn1cc(C(=O)O)c(=O)c2cnc(N3CCCC3)nc21 [piromidic-acid],-0.85,1.01,0.19,-0.21,-1.75%
O=C(O)CNC(=O)c1c(O)c2ccccc2n(Cc2ccccc2)c1=O,-0.58,-1.09,0.41,-0.62,-1.13%
O=C(OCCOCCO)c1ccccc1Nc1cccc(C(F)(F)F)c1 [etofenamate],1.16,-1.53,0.55,-0.46,-2.39%
CNC(=O)[C@@H](Cc1ccccc1)N(C)C(=O)[C@@H](Cc1ccc2ccccc2c1)N(C)C(=O)/C=C/CC(C)(C)N [tabimorelin],0.97,-0.49,-1.39,2.19,0.56%
O=C(NOCC1CC1)c1ccc(F)c(F)c1Nc1ccc(I)cc1Cl,-1.59,-0.84,-7.28,-6.38,-13.8%
COc1cc(/C=C(\C#N)C(N)=O)cc(CSc2nc3ccccc3s2)c1O [tyrphostin-AG-825],2.84,1.12,0.69,-0.02,0.99%
COc1c(N2CCNC(C)C2)c(F)cc2c(=O)c(C(=O)O)cn(C3CC3)c12 (stereo not given) [gatifloxacin],-0.1,1.9,0.16,0.37,-2.52%
NCCCCN=C(N)N [agmatine],2.36,2.56,-1.24,-2.12,-4.69%
CCOC(=O)N1CCC(=C2c3ccc(Cl)cc3CCc3cccnc32)CC1 [loratadine],1.77,0.5,0.11,-0.88,-4.61%
CCCCCCCCCCCCCCSCC(=O)O [tetradecylthioacetic-acid],0.56,0.01,-2.65,-4.9,1.48%
NC(=O)[C@@H]1CC[C@@H]2CN1C(=O)N2OS(=O)(=O)O [avibactam],-1.08,0.92,-0.14,0.95,1.7%
Cc1nccn1CCC(C(N)=O)(c1ccccc1)c1ccccc1 [imidafenacin],-0.4,-0.55,1.32,4.43,0.89%
Cc1cccc(Oc2cnc(=O)[nH]c2)c1 [tolimidone],-0.32,-2.84,-2.12,-13.1,0.88%
CC(C)(C)C(=O)OCOP(=O)(COCCn1cnc2c(N)ncnc21)OCOC(=O)C(C)(C)C [adefovir-dipivoxil],2.79,1.23,-0.37,-2.27,-3.69%
C=CCC1(CC(C)C)C(=O)NC(=O)NC1=O [butalbital],-0.15,4.37,2.7,1.69,1.37%
CC(C)Cn1cnc2c(N)nc3ccccc3c21 [imiquimod],1.22,1.42,-0.63,2.38,0.63%
CCCN(CCC)[C@H]1CCc2cccc(O)c2C1 [8-hydroxy-DPAT],-1.75,1.08,1.06,-0.13,-3.59%

Compound,inhibition of SARS-CoV-2 cytopathic effect (1 nM) [%],inhibition of SARS-CoV-2 cytopathic effect (8.33 nM) [%],inhibition of SARS-CoV-2 cytopathic effect (100 nM) [%],inhibition of SARS-CoV-2 cytopathic effect (833.33 nM) [%],inhibition of SARS-CoV-2 cytopathic effect (10000 nM)
N=C(N)NCCC[C@H](N)C(=O)O [L-arginine],2.26,3.4,-3.93,1.97,1.83%
CC(C)(C)[C@H]1CC[C@H](CC2=C(O)C(=O)c3ccccc3C2=O)CC1 [buparvaquone],1.01,3.57,2.36,0.32,-5.12%
NC(=O)c1ncn([C@@H]2O[C@H](CO)[C@@H](O)[C@H]2O)n1 [ribavirin],-5.15,-3.9,-6.04,-0.66,4.23%
Nc1nccs1 [aminothiazole],-0.84,1.04,0.28,2.14,1.48%
Fc1ccc(CN2CCC(Nc3ccc(C(F)(F)F)nn3)CC2)cc1F,0.35,2.13,2.17,1.38,-6.9%
C(#CCN1CCCC1)CN1CCCC1 [tremorine],8.56,4.46,-2.04,-3.53,-1.73%
CCCCc1oc2ccc(NS(C)(=O)=O)cc2c1C(=O)c1ccc(OCCCN(CCCC)CCCC)cc1 [dronedarone],3.27,1.28,-0.45,4.57,29.3% (active)
CCCc1cc(C)[nH]c(=O)c1CNC(=O)c1cc(-c2ccc(N3CCN(C(C)C)CC3)nc2)cc2c1cnn2C(C)C,-1.83,1,-2.55,-0.64,42.3% (active)
CC(C)=CCC/C(C)=C/CC/C(C)=C/CSc1ccccc1C(=O)O [salirasib],2.79,2.19,1.36,6.06,0.01%
NC1=NC(=O)N([C@H]2C[C@H](O)[C@@H](CO)O2)CN1,-1.14,-2.12,0.08,0.71,-0.27%
O=C(N[C@@H]1Cc2ccccc2N(C[C@@H](O)CO)C1=O)c1cc2cc(Cl)sc2[nH]1,-0.59,-0.92,-2.86,-2.28,-3.46%
O=C(/C=C/c1ccc(O)c(O)c1)O[C@H](Cc1ccc(O)c(O)c1)C(=O)O [rosmarinic-acid],2.8,3.5,2.25,3.06,3.05%
CNc1cc(OC)c(C(=O)NC2CCN(Cc3ccccc3)C2C)cc1Cl (stereo not given) [nemonapride],-1.01,2.19,0.65,-1.52,2.33%
CCOC(=O)c1c(CSc2ccccc2)n(C)c2cc(Br)c(O)c(CN(C)C)c12 [arbidol],-1.24,3.62,2.92,4.8,3.91%
COCC[n+]1c2c(n(Cc3cnccn3)c1C)C(=O)c1ccccc1C2=O,0.33,4.83,2.74,-2.2,-9.2%
CC(C)(C)c1ccc(S(=O)(=O)Nc2ccc(Cl)cc2C(=O)c2cc[n+]([O-])cc2)cc1 [vercirnon],1.28,1.21,2.63,4.3,1.46%
Cc1ccc(S(=O)(=O)NCl)cc1 [chloramine-T],1.46,3.35,1.32,0.02,-5.13%
CN(C(=O)c1ccc(F)cc1C(F)(F)F)C1CCN(c2nnc(-c3ccnn3C)c3ccccc23)CC1 [taladegib],0.16,-6.09,-5.17,-5.9,-5.54%
C=CCNC1=C2C[C@@H](C)C[C@H](OC)[C@H](O)[C@@H](C)/C=C(\C)[C@H](OC(N)=O)[C@@H](OC)/C=C\C=C(/C)C(=O)NC(=CC1=O)C2=O [tanespimycin],-1.35,-0.13,-4.27,-0.63,3.92%
O=C(Nc1nc2cccc(-c3ccc(CN4CCS(=O)(=O)CC4)cc3)n2n1)C1CC1 [filgotinib],-1.13,-1.84,4.15,3.84,-1.27%
